# Reference: PubChem BioAssay
# Where “and” joins values, the source holds several entries; their conditions need not be identical. Equal values may be shown once. Calls of active or inactive are those of the source.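 How the source made its calls, unless noted: active means compounds whose cell count with miR-34 switched on is under 0.7 times the count with it off; inactive means the rest.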
# Assays:
# [1] = hESC survival regulators, cell-based (AID 493140; call rule not given here;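 further: cells exposed to compounds for four days before counting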); details: human embryonic stem cell survival screen; stronger effect = higher value
# [2] = liver-stage malaria parasite growth inhibition, primary screen, cell-based, HepG2, luciferase luminescence, HepG2 viability (AID 624349; in the data active means parasite load remaining mostly below about 12%, no sharp cut-off; inactive means mostly above about 10%;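 further: 100% = mean of DMSO negative control wells on the same plate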); details: P. berghei liver stage in HepG2, luciferase luminescence, concentration not given here; parasite load remaining: stronger effect = lower value; viability: measured here: HepG2 viability without parasites
# [3] = stimulators of nuclear beta-catenin in C2C12, primary screen, imaging, WNT3A-conditioned medium, mouse C2C12, NPC library (AID 1117326; in the data active means nuclear beta-catenin stimulation mostly above about 4.2%, no sharp cut-off; inactive means mostly below about 10%); details: stronger effect = higher value
# [4] = stimulators of insulin release from INS-1E, primary screen, cell-based, 5 mM glucose, NPC library (AID 1117329;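 active means compound raises insulin release from rat beta cells at 5 mM glucose, no numeric limit stated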); details: rat INS-1E insulin secretion, at 10 µM, stronger effect = higher value
# [5] = growth inhibition of GSK3B-pretreated HCT116 cells – cell-based, CellTiter-Glo, 0.2 to 20 µM (AID 1117336;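 active means compounds lowering colon cancer cell viability after pretreatment blocking the GSK3B kinase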); details: HCT116 viability after GSK3B inhibitor, at 20 µM, stronger effect = higher value
# [6] = inhibition of endothelial tube formation, primary screen, imaging, VEGF stimulated, CD31 staining, tube area, NPC library (AID 1117340;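 active means compound that reduces growth-factor-driven endothelial tube area in a mixed cell culture, no cutoff stated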); details: VEGF-stimulated ADSC/ECFC co-culture, at 10 µM, stronger effect = higher value
# [7] = glucagon-like peptide 1 release enhancers, primary assay, NCI-H716 cell line, NPC library (AID 1117341;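 active means compound raises GLP1 secretion from the human gut endocrine cells, with no numeric limit stated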); details: NCI-H716 cells, at 10 µM, stronger effect = higher value
# [8] = HCT116 colon cancer cell growth inhibition, primary screen, CellTiter-Glo luminescence, NPC library (AID 1117342;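 active means compounds that lower survival of HCT116 colon cancer cells in the luminescence readout, no numeric limit stated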); details: at 20 µM (top of the series)
# [9] = CellTiter-Glo luminescent readout of SW480 viability loss, NPC library primary (AID 1117343;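 active means compounds that lower viability of the colon cancer cells in the luminescence readout, with no numeric limit stated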); details: CellTiter-Glo luminescence; at 20 µM (top of the series) unless noted
# [10] = decreased DLD-1 cellular survival, CellTiter-Glo luminescent readout, NPC compound collection, primary HTS (AID 1117346;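 active means compounds that lower survival of DLD-1 colon cancer cells in the luminescence readout, no cutoff given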); details: DLD-1 viability, CellTiter-Glo luminescence; at 20 µM (top of the series)
# [11] = differential killing of epithelial or mesenchymal cells, primary screen, imaging, PC-3E GFP, TEM4-18 mCherry, co-culture (AID 1345086;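 active means compounds killing one labelled cell type while sparing the other, by normalised counts and ratio limits, not self-fluorescent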;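 on all read-outs here: cells exposed to compound for 72 h before imaging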;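 on red/green cell ratio (normalised): normalised mesenchymal count divided by normalised epithelial count so high means epithelial killing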); details: imaging cell counts, at 1 µM; for red/green cell ratio (normalised): actives lie on both sides, counts scaled to control wells, 1 = unselective
# [12] = sensitizers of A549 cells to miR-34 induction, primary screen, imaging, A549 dox-inducible miR-34, nuclei and caspase counts (AID 1347080); details: A549 miR-34 inducible, Hoechst nuclei count, 48 h
# [13] = survival rescue of mitochondrial mutant cells in low glucose, primary screen, MELAS cybrids, Rieske KO mouse fibroblasts, CellTiter-Glo (AID 1508586;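 active means mean z-score across replicates of 1.96 or higher in either the MELAS or the Rieske mutant cell line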;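 further: z relative to plate mean and SD of compound and empty wells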)
# [14] = molecular target: NAD(+) hydrolase SARM1 (Homo sapiens) (UniProt Q6SZW1); experiment: SARM1 TIR NADase inhibitors, cell lysate, NAD-Glo luminescence (AID 1508614;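 active means compound whose remaining NAD level is above about 45 nM, limit read from the data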); details: SAM-TIR HEK293T lysate NADase, at 1 µM, stronger effect = higher value
# Chain of NAD(+) hydrolase SARM1 (Homo sapiens) (Q6SZW1 whole entry, looked up): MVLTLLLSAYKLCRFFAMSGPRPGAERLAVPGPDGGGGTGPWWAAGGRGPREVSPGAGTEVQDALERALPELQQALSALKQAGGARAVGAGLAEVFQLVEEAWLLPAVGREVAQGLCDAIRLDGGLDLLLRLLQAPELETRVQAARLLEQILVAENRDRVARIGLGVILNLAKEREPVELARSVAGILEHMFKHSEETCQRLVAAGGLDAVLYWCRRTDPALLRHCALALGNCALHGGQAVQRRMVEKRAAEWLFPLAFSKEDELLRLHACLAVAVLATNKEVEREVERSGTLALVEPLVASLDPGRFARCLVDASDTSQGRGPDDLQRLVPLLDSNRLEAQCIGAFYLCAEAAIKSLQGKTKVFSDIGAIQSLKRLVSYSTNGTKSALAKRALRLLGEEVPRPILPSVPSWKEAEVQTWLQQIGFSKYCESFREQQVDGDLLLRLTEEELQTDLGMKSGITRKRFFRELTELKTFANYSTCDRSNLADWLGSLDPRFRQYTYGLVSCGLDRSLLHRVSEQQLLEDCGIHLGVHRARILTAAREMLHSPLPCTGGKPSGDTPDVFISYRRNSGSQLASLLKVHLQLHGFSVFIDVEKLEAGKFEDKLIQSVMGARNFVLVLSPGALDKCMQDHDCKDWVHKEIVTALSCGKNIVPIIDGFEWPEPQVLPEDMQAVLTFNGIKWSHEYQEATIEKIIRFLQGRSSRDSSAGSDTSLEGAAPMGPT
# [15] = measured here: epithelial PC-3E GFP cell survival
# [16] = measured here: mesenchymal TEM4-18 mCherry cell survival
# [17] = stronger effect = lower value, cell number ratio, induced over uninduced
# [18] = measured here: relative caspase fold change +Dox/-Dox
# [19] = measured here: total cells with miR-34 induction, stronger effect = lower value
# [20] = measured here: total cells without miR-34 induction
# [21] = MELAS cybrid survival, CellTiter-Glo 48 h, stronger effect = higher value
# [22] = Rieske KO mouse fibroblast survival, CellTiter-Glo 72 h
compound,measurement,setting,value
Oc1c(I)cc(Cl)c2cccnc12,survival,[1],4.42 (inactive)
same,parasite load remaining,[2],11.3% (inactive) and 21.8% (inactive)
same,viability,[2],89.4% and 95.4%
same,nuclear beta-catenin stimulation,[3]; at 10 µM,55.7% (active)
same,nuclear beta-catenin stimulation,"[3]; stimulation, at 2 µM",6%
same,insulin secretion stimulation,[4],-0.1% (inactive)
same,viability decrease,[5],82% (active)
same,tube area decrease,[6],110% (active)
same,GLP1 secretion stimulation,[7],-5% (inactive)
same,inhibition of viability,[8],81.2% (active)
same,viability decrease (inhibition),[9],127% (active)
same,viability decrease (inhibition),[10],97.8% (active)
same,red/green cell ratio (normalised),[11],1 (inactive)
same,normalised cell number,[11]; [15],0.99
same,normalised cell number,[11]; [16],0.99
same,fold change,[12]; [17],1.06 (inactive) and 0.786 (inactive)
same,fold change,[12]; [18],0.681 and 1.8
same,cell count,[12]; [19],5310 and 5470
same,cell count,[12]; [20],5010 and 6960
same,z-score,[13]; [21],0.113 (inactive)
same,z-score,[13]; [22],-0.741
same,remaining NAD,[14],10 nM (inactive)
N=C(N)N1CCc2ccccc2C1,survival,[1],9.58 (inactive)
same,nuclear beta-catenin stimulation,[3]; at 10 µM,0.5% (inactive)
same,nuclear beta-catenin stimulation,"[3]; stimulation, at 2 µM",0.9%
same,insulin secretion stimulation,[4],1.35% (inactive)
same,viability decrease,[5],12.1% (inactive)
same,tube area decrease,[6],-0.3% (inactive)
same,GLP1 secretion stimulation,[7],3.1% (inactive)
same,inhibition of viability,[8],9.2% (inactive)
same,viability decrease (inhibition),[9],5.1% (inactive)
same,viability decrease (inhibition),[10],0% (inactive)
same,red/green cell ratio (normalised),[11],0.87 (inactive)
same,normalised cell number,[11]; [15],1.22
same,normalised cell number,[11]; [16],1.07
same,fold change,[12]; [17],0.813 (inactive) and 0.913 (inactive) and 0.943 (inactive)
same,fold change,[12]; [18],1.55 and 2.39 and 2.81
same,cell count,[12]; [19],8490 and 11800 and 9640
same,cell count,[12]; [20],10400 and 13000 and 10200
same,z-score,[13]; [21],0.0225 (inactive) and -0.468 (inactive)
same,z-score,[13]; [22],-0.12 and -1.06
same,remaining NAD,[14],10 nM (inactive)
CC(=O)c1ccc2c(c1)N(CCCN1CCC(CCO)CC1)c1ccccc1S2,survival,[1],3.92 (inactive)
same,parasite load remaining,[2],69.8% (inactive)
same,viability,[2],79.8%
same,nuclear beta-catenin stimulation,[3]; at 10 µM,3% (inactive)
same,nuclear beta-catenin stimulation,"[3]; stimulation, at 2 µM",0.4%
same,insulin secretion stimulation,[4],1.7% (inactive)
same,viability decrease,[5],78.7% (active)
same,tube area decrease,[6],3.9% (inactive)
same,GLP1 secretion stimulation,[7],-6.7% (inactive)
same,inhibition of viability,[8],77.2% (active)
same,viability decrease (inhibition),[9],85.4% (active)
same,viability decrease (inhibition),[10],60% (active)
same,red/green cell ratio (normalised),[11],1.13 (inactive)
same,normalised cell number,[11]; [15],0.92
same,normalised cell number,[11]; [16],1.04
same,fold change,[12]; [17],0.911 (inactive)
same,fold change,[12]; [18],0.592
same,cell count,[12]; [19],8130
same,cell count,[12]; [20],8930
same,z-score,[13]; [21],-0.364 (inactive)
same,z-score,[13]; [22],-0.0941
same,remaining NAD,[14],10 nM (inactive)
